A word on the AC50: it is the midpoint of the concentration-response curve, whichever way the signal moves.

In PubChem BioAssay (EPA / NIEHS) one finds outcome and AC50 data, which are given here for 14 compounds.

SMILES strings stand for the structures. Records with an inconclusive call do not appear. Activity calls are given as the source filed them. The calls were made as follows, unless noted: active = hit-call score of the fitted dose curve at least 0.9, where 1 is the maximum; inactive = score below 0.9.

Assay [1] is described as follows: ATG_NFI_CIS: Attagene CIS-FACTORIAL HepG2 Assay for human Nuclear Factor I (NFI) (AID 2282989). As to conditions: HepG2 cis-regulatory reporter, NFI response element transcription; actives raise or lower the signal. An outline of the steps: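 Reporter transcription driven by endogenous transcription factors in HepG2 cells; 24 h treatment. Quantitation by labelled RT-PCR fragments on capillary electrophoresis, gain- or loss-of-signal relative to DMSO.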

Assay [2] addresses Myc proto-oncogene protein (Homo sapiens) (UniProt P01106). The assay is described as follows: ATG_Myc_CIS: Attagene CIS-FACTORIAL HepG2 Assay for human Myelocytomatosis (Myc) Proto-Oncogene Transcription Factor (AID 2282990). Particulars: HepG2, Attagene cis-reporter transcription factor activity; actives raise or lower the signal. The method in brief:
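DMSO-normalised, bidirectionally fitted reporter mRNA signal. HepG2 cells transfected with cis reporter constructs, treated 24 h; transcripts detected by RT-PCR, 6-FAM primer extension and CE.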

Assay [3] can be described thus: ATG_NF_kB_CIS: Attagene CIS-FACTORIAL HepG2 Assay for human Nuclear Factor Kappa B (NF-kB) (AID 2282991). As to conditions: HepG2 Attagene cis-factorial NF-kB reporter mRNA; actives raise or lower the signal. The method in brief:
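Read-out: reporter transcript levels quantified by RT-PCR plus capillary electrophoresis of 6-FAM-labelled, HpaI-cut fragments. Transfected HepG2 cells, 24 h compound exposure, endogenous NF-kB-driven cis element; gain or loss scored versus DMSO.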

The nature of assay [4]: ATG_NRF2_ARE_CIS: Attagene CIS-FACTORIAL HepG2 Assay for human Nuclear Factor Erythroid 2 Related Factor 2 (NFR2) response to Antioxidant Response Elements (ARE) (AID 2282992).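 As to AC50: reporter mRNA level measured by RT-PCR and capillary electrophoresis fluorescence.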 Particulars: HepG2 Attagene ARE/NRF2 reporter, transcription factor activity; actives raise or lower the signal. An outline of the steps:
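HepG2 cells transiently transfected with multiplexed cis-element reporter constructs, 24 h after chemical dosing; reporter mRNA quantified by RT-PCR, fluorescent primer extension, HpaI digestion and capillary electrophoresis. Bidirectional fit relative to DMSO.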

Assay [5] is described as follows: ATG_Oct_MLP_CIS: Attagene CIS-FACTORIAL HepG2 Assay for human Octamer-Binding Transcription Factor (Oct) (AID 2282993). Particulars: HepG2 Attagene cis-factorial Oct reporter, mRNA; actives raise or lower the signal. An outline of the steps:
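Transfected HepG2 cells, 24 h treatment. Reporter mRNA quantified by RT-PCR–capillary electrophoresis; bidirectional fitting against DMSO.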

The target of assay [6] is human Peroxisome Proliferator-activated Receptor alpha (PPARa), PPARA (gene 5465) (UniProt Q07869). Description: ATG_PPARa_TRANS: Attagene TRANS-FACTORIAL HepG2 Assay for human Peroxisome Proliferator-activated Receptor alpha (PPARa) (AID 2283001; active = hit-call score of the fitted dose curve at least 0.9, where 1 is the maximum;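 as to AC50: potency for gain of reporter signal over DMSO so agonist or activator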). An outline of the steps: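 Gain-of-signal endpoint: reporter mRNA induction relative to DMSO, detected by fluorescent RT-PCR and capillary electrophoresis. HepG2 cells transiently carried GAL4-UAS-driven reporter units plus NR-Gal4 fusion; exposure lasted 24 h.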
Chain of human Peroxisome Proliferator-activated Receptor alpha (PPARa), PPARA (gene 5465) (Q07869 whole entry, looked up, the tested form may be a part): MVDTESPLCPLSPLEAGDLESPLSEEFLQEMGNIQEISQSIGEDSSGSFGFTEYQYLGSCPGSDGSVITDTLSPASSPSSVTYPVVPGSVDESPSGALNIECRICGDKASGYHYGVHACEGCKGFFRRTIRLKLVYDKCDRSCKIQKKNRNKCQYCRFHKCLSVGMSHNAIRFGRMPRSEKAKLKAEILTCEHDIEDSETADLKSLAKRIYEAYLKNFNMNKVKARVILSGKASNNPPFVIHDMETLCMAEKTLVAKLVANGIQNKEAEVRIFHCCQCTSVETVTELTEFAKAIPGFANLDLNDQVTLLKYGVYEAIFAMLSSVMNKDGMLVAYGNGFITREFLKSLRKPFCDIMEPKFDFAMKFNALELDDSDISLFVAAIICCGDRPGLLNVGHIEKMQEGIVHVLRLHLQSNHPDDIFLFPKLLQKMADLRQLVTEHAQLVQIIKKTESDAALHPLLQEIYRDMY

Assay [7] deals with human Peroxisome Proliferator-activated Receptor delta (PPARd), PPARD (gene 5467) (UniProt Q03181). Description: ATG_PPARd_TRANS: Attagene TRANS-FACTORIAL HepG2 Assay for human Peroxisome Proliferator-activated Receptor delta (PPARd) (AID 2283002; active = hit-call score of the fitted dose curve at least 0.9, where 1 is the maximum). The method in brief:
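Measured quantity: GAL4-UAS reporter transcript induction in HepG2 after 24 h chemical dosing, with NR-Gal4 chimeras supplied by transient transfection. Detection by RT-PCR and capillary electrophoresis; upward fit against DMSO.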

For assay [8], the target named is human Retinoic Acid Receptor gamma (RARg), RARG (gene 5916) (UniProt P13631). The assay is described as follows: ATG_RARg_TRANS: Attagene TRANS-FACTORIAL HepG2 Assay for human Retinoic Acid Receptor gamma (RARg) (AID 2283009; active = hit-call score of the fitted dose curve at least 0.9, where 1 is the maximum). The method in brief:
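HepG2 transiently transfected with GAL4-UAS reporter units and chimeric NR-Gal4 constructs; 24 h compound exposure. Reporter mRNA quantified by RT-PCR, FAM labeling, HpaI digestion and capillary electrophoresis; gain-of-signal versus DMSO.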

Assay [9] addresses human RAR-related Orphan Receptor beta (RORb), RORB (gene 6096) (UniProt Q92753). Description: ATG_RORb_TRANS: Attagene TRANS-FACTORIAL HepG2 Assay for human RAR-related Orphan Receptor beta (RORb) (AID 2283010; active = hit-call score of the fitted dose curve at least 0.9, where 1 is the maximum). The method in brief: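 HepG2 cells transiently transfected with GAL4-UAS reporter units expressing chimeric NR-Gal4 protein; reporter mRNA measured 24 h after dosing by RT-PCR, 6-FAM labelling and capillary electrophoresis. Gain-of-signal fitted relative to DMSO baseline.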

Assay [10] has as its target Retinoic acid receptor alpha (Homo sapiens) (UniProt P10276). Description: ATG_RARa_TRANS: Attagene TRANS-FACTORIAL HepG2 Assay for human Retinoic Acid Receptor alpha (RARa) (AID 2283005; active = hit-call score of the fitted dose curve at least 0.9, where 1 is the maximum). The method in brief:
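HepG2 cells transiently transfected with multiple reporter units expressing chimeric RARα-GAL4 fusion, with GAL4-UAS-driven reporters. After 24 h compound exposure, reporter mRNA induction quantified by RT-PCR and capillary electrophoresis with fluorescent labeling; gain-of-signal fitted relative to DMSO control.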

Assay [11] concerns the target Peroxisome proliferator-activated receptor gamma (Homo sapiens) (UniProt P37231). The assay is described as follows: ATG_PPARg_TRANS: Attagene TRANS-FACTORIAL HepG2 Assay for human Peroxisome Proliferator-activated Receptor-gamma (PPARg) (AID 2283007; active = hit-call score of the fitted dose curve at least 0.9, where 1 is the maximum). The method in brief: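 Read-out: reporter mRNA induction, detected by fluorescence after RT-PCR and capillary electrophoresis. Transiently transfected human HepG2 liver cells carrying a chimeric NR-Gal4 construct were dosed for 24 h; activity was fitted upward relative to DMSO.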

For assay [12], the target named is Nuclear receptor subfamily 1 group I member 2 (Homo sapiens) (UniProt O75469). The assay is described as follows: ATG_PXR_TRANS: Attagene TRANS-FACTORIAL HepG2 Assay for human Pregnane X Receptor (PXR) (AID 2283008; active = hit-call score of the fitted dose curve at least 0.9, where 1 is the maximum). An outline of the steps:
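HepG2 cells transiently transfected with GAL4-UAS reporter units and PXR-Gal4 chimera, exposed 24 h. Reporter mRNA quantified by RT-PCR, fluorescent labelling, HpaI digestion and capillary electrophoresis; gain of signal vs DMSO.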

In assay [13] the target is Cellular tumor antigen p53 (Homo sapiens) (UniProt P04637). Description: ATG_p53_CIS: Attagene CIS-FACTORIAL HepG2 Assay for human p53 Transcription Factor (AID 2282994). Particulars: HepG2 p53 cis-element reporter, Attagene mRNA; actives raise or lower the signal. An outline of the steps:
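HepG2 cells transiently transfected with cis-regulated multiple reporter transcription units, dosed 24 h. Reporter mRNA measured by RT-PCR, 6-FAM primer extension, HpaI digestion and capillary electrophoresis; bidirectional fit relative to DMSO.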

Chain of Peroxisome proliferator-activated receptor gamma (Homo sapiens) (P37231 whole entry, looked up, the tested form may be a part): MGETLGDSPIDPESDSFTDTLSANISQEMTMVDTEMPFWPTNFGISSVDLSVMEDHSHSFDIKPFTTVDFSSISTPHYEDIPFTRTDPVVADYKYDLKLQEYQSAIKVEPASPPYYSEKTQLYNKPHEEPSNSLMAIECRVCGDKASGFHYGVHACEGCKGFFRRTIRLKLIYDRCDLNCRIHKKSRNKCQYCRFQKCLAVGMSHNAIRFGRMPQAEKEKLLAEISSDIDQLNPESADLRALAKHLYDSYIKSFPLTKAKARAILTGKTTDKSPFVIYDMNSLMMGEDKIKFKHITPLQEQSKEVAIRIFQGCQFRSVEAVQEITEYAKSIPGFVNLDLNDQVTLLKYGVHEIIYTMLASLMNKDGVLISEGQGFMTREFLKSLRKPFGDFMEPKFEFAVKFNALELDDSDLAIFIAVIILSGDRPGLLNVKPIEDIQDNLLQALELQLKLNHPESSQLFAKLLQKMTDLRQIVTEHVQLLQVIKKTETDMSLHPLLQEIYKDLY
Chain of human Retinoic Acid Receptor gamma (RARg), RARG (gene 5916) (P13631 whole entry, looked up, the tested form may be a part): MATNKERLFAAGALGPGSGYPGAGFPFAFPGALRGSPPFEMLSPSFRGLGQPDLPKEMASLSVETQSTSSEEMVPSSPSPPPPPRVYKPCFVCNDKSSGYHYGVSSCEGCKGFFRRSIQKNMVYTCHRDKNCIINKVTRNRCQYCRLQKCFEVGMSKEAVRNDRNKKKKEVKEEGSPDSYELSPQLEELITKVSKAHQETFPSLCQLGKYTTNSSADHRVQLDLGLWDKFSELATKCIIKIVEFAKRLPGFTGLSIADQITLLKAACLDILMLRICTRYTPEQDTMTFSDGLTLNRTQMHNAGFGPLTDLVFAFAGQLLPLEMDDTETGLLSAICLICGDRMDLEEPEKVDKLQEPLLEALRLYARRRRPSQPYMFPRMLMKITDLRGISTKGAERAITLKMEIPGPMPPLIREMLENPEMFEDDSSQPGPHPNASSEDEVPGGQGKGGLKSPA
Chain of Nuclear receptor subfamily 1 group I member 2 (Homo sapiens) (O75469 whole entry, looked up, the tested form may be a part): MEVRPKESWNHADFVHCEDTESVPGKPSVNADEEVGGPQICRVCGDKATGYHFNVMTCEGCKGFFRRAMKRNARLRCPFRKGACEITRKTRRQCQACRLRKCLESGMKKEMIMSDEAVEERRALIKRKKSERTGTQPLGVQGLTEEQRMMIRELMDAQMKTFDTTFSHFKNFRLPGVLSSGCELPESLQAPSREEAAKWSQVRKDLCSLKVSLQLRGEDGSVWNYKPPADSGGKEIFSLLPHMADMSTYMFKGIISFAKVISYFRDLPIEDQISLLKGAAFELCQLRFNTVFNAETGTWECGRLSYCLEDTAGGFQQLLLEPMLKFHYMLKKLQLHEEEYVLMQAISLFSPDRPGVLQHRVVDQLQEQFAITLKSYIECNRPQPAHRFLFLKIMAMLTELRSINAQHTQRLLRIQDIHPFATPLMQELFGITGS
Chain of Cellular tumor antigen p53 (Homo sapiens) (P04637 whole entry, looked up): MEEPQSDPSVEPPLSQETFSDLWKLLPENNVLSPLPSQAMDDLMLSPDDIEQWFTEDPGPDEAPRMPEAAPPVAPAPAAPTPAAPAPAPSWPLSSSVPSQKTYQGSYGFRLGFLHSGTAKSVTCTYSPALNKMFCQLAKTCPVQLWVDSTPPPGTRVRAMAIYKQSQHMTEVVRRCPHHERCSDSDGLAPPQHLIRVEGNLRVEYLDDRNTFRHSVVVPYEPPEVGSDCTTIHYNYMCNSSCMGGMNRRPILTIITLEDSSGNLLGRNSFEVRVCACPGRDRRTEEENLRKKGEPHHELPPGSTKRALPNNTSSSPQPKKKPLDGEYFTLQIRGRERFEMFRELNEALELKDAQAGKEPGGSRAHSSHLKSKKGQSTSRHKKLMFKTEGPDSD
Chain of human RAR-related Orphan Receptor beta (RORb), RORB (gene 6096) (Q92753 whole entry, looked up, the tested form may be a part): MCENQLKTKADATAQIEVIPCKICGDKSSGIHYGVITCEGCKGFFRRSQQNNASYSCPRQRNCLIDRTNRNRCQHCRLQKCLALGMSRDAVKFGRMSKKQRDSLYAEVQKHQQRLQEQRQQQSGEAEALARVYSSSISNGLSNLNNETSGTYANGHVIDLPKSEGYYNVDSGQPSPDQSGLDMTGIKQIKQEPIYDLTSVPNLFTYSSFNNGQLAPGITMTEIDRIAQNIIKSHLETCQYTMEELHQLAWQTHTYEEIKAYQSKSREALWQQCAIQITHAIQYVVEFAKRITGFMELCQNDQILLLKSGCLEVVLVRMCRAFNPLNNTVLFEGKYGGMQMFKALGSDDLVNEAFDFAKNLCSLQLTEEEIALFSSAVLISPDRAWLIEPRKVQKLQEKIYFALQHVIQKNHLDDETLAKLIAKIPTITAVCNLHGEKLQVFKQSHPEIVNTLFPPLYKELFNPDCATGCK
Chain of Retinoic acid receptor alpha (Homo sapiens) (P10276 whole entry, looked up, the tested form may be a part): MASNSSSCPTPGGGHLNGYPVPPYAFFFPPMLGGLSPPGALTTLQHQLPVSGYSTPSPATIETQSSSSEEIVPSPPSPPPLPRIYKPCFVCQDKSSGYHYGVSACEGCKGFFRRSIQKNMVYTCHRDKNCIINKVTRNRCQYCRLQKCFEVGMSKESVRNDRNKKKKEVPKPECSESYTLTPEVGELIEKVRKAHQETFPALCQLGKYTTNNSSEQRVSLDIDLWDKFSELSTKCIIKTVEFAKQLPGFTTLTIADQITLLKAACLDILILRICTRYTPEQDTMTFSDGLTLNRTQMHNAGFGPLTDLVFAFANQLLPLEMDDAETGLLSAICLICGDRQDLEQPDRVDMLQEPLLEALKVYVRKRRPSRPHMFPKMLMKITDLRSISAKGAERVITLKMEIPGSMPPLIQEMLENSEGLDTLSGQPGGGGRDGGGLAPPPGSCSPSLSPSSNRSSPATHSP
Chain of Myc proto-oncogene protein (Homo sapiens) (P01106 whole entry, looked up): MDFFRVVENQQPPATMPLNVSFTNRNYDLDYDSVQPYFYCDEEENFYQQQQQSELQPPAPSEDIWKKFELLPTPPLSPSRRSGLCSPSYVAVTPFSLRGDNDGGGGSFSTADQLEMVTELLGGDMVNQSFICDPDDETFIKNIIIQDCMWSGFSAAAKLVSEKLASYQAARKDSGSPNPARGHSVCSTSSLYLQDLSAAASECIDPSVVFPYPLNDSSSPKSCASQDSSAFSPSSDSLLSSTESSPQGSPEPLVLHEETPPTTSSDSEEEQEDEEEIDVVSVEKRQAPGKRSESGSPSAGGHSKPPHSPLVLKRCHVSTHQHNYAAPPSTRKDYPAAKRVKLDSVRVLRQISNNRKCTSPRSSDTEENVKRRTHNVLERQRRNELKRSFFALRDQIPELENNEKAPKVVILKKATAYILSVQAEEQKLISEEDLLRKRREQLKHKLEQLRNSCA
Chain of human Peroxisome Proliferator-activated Receptor delta (PPARd), PPARD (gene 5467) (Q03181 whole entry, looked up, the tested form may be a part): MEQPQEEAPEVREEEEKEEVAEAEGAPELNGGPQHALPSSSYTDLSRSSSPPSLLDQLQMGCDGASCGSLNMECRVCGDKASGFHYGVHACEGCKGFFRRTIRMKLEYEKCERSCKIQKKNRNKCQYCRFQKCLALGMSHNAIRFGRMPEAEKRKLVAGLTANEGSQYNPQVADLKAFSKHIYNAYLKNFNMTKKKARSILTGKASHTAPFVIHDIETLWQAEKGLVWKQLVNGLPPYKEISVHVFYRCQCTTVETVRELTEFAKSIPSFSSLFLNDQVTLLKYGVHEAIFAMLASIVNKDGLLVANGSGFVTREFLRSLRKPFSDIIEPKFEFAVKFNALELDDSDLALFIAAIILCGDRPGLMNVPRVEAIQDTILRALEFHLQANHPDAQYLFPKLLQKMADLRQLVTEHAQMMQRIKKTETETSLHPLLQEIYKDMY

Take `CCCCCCCOC(=O)CCC`: the result in [1], in assay [2], in assay [3], in assay [4], in assay [5] and in assay [6] was inactive. The compound was called inactive in assay [7], in assay [8] and in [9].
In the case of `CC1=CC[C@H]2C[C@@H]1C2(C)C`, the compound was called inactive in assay [1], in assay [2], in assay [3], in assay [4], in [5] and in assay [10]. In addition, the compound was called inactive in assay [11] and in assay [12].
On to `O=C(c1ccccc1)C1CCC1`, for which the compound was called inactive in [1], in [2], in assay [3], in assay [4], in assay [5] and in [7]. The outcome in assay [12] and in assay [9] was inactive.
`CC(=O)c1ccc[nH]1`: the compound was classed as inactive in assay [1], in assay [2], in assay [3], in [4], in assay [13] and in assay [6]. For the same compound, the result in assay [7], in [10] and in assay [11] was inactive.
On to `CC(C)CCCC(C)CC=O` (configuration not stated), for which the outcome in assay [1], in assay [2], in assay [3], in [4], in assay [13] and in assay [7] was inactive. For the same compound, the call in assay [11] and in [9] was inactive. The AC50 in assay [6] was 45.8 µM (active).
For `O=C(O)C(c1ccc(Cl)cc1)c1ccc(Cl)cc1`, the result in assay [1], in [2], in assay [3], in [4], in assay [5] and in assay [12] was inactive.
On to `O=C1CC2CC1C1CCCC21` (configuration not stated), for which the outcome in assay [1], in [2], in [3], in assay [13], in [6] and in assay [7] was inactive. Further, the compound was classed as inactive in [11], in [12], in [8] and in assay [9]. Besides, the concentration at half-maximal activity (AC50) in [4] was 72.4 µM (active).
As to `O=C(/C=C/C=C/c1ccc2c(c1)OCO2)N1CCCCC1`, the result in assay [1], in assay [2], in assay [3] and in [5] was inactive. Moreover, the AC50 is 47.4 µM (active) in assay [4], 6.43 µM (active) in assay [11] and 0.893 µM (active) in assay [12].
As for `C=CC(C)(CCC=C(C)C)OC(=O)CC(C)C` (configuration not stated), the result in assay [1], in [2], in [3], in assay [5] and in assay [7] was inactive. For the same compound, the AC50 in [4] is 100 µM (active); in assay [11], 58.2 µM (active); in assay [12], 11.8 µM (active).
Take `O=S(=O)(O)c1cc(S(=O)(=O)O)c2ccc3c(S(=O)(=O)O)cc(S(=O)(=O)O)c4ccc1c2c43`: the outcome in assay [1], in [2], in assay [3], in [4], in [5] and in assay [7] was inactive. Also, the call in [10], in [8] and in assay [9] was inactive.
Turning to `COc1ccc(NC(C)=O)cc1N`, the compound was classed as inactive in assay [1], in assay [2], in [3], in [4], in assay [5] and in assay [7].
Regarding `OC1CCCC1`, the outcome in assay [1], in assay [2], in assay [3], in [4], in assay [5] and in assay [7] was inactive. For the same compound, the result in assay [10] and in assay [9] was inactive.
Consider `Clc1nc2ccccc2s1`, for which the result in [1], in assay [2], in [3], in assay [4], in assay [5] and in assay [6] was inactive. Besides, the compound was classed as inactive in assay [10], in assay [12], in assay [8] and in [9].
On to `CCN(Cc1cccc(S(=O)(=O)O)c1)c1ccc(C(=C2C=CC(=[N+](CC)Cc3cccc(S(=O)(=O)[O-])c3)C=C2)c2ccccc2)cc1`, for which the result in assay [1], in [2], in assay [3], in assay [13], in [7] and in assay [12] was inactive. For the same compound, in assay [9], the outcome was inactive. Moreover, the half-maximal activity concentration (AC50) was 112 µM (active) in [4] and 31.1 µM (active) in assay [11].
